# Assay results from PubChem BioAssay (NCI).
# The panel holds about 83,000 compounds, 20% with a hit somewhere; the sample as a whole holds those more often.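 Plates (96-well) were seeded with cells, treated with compound at one concentration, and incubated for 48 hours before percent growth was determined.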 Unmarked numbers belong to inactive results. Active and inactive are the calls of the source. How the source made its calls: active means growth percent below 10; inactive means the rest.
# How the values were obtained:
# Assay in all cases: NCI-60 one-dose screen, 48 h (100 = growth as untreated, 0 = no growth, -100 = all killed)
# Conditions in all cases: 10 µM unless noted
# SK-MEL-2 melanoma = tested on: SK-MEL-2 melanoma
# EKVX NSCLC = tested on: EKVX NSCLC
# SN12C renal = tested on: SN12C renal
# UO-31 renal = tested on: UO-31 renal
# TK-10 renal = tested on: TK-10 renal
# ACHN renal = tested on: ACHN renal
# A498 renal = tested on: A498 renal
# CCRF-CEM leukemia = tested on: CCRF-CEM leukemia
# MOLT-4 leukemia = tested on: MOLT-4 leukemia
# SR leukemia = tested on: SR leukemia
SMILES,growth (SK-MEL-2 melanoma),growth (EKVX NSCLC),growth (SN12C renal),growth (UO-31 renal),growth (TK-10 renal),growth (ACHN renal),growth (A498 renal),growth (CCRF-CEM leukemia),growth (MOLT-4 leukemia),growth (SR leukemia)
COc1ccc(C(=O)c2cc(OC)c(C)c(OC)c2)cc1OC(=O)CCl,35.4%,64.4%,41.5%,49.9%,66.5%,41.5%,78.5%,11.9%,13.6%,12.5%
O=C(O)CCNC1CCCCC1,-21.2% (active),115%,88.3%,83.4%,118%,103%,94.6%,102%,103%,105%
COc1ccc(C(=O)c2cc(F)c(F)c(OC)c2F)cc1OC(=O)CCl,25.9%,73.9%,39.4%,71.8%,88.2%,59.8%,94.5%,32.8%,29.6%,20.8%
COC(=O)/C=C/c1cc(OC)c2c(c1)[C@@H](C(=O)OC)[C@H](c1ccc(OC)c(OC)c1)O2,31.4%,38.5%,45.5%,45.9%,64.1%,44.4%,22.1%,18.7%,22.9%,26%
CC(=O)c1cnc(-c2ccccc2)nc1CBr,98.3%,79.7%,51.2%,44.7%,79%,35.3%,82%,35.8%,26%,-20.9% (active)
Cc1nc2sc(C(=O)Nc3ccccc3Cl)c(N)c2cc1C(C)O (stereo not given),75%,89%,89.4%,96.3%,81.7%,96.2%,70.7%,79.5%,64%,33.2%
N#Cc1c(-c2ccc(F)cc2)nc(N=Nc2c(O)[nH]c3ccc(Cl)cc23)nc1N1CCOCC1,64%,72.5%,-9.86% (active),6.44% (active),11.6%,14.6%,51.2%,58.7%,48.5%,47%
C#C[C@@]1(O)[C@@H](CO)O[C@@H](n2cc(I)c3c(N)ncnc32)[C@@H]1O,-27.6% (active),-19.2% (active),6.87% (active),-14.8% (active),23.4%,5.08% (active),-86.5% (active),6.77% (active),-18.8% (active),-1.14% (active)
O=C1C(=O)c2c(nc3ccc(Br)cn23)-c2ccccc21,-73.5% (active),-71.4% (active),-89% (active),-100% (active),-100% (active),-100% (active),39.4%,-32.5% (active),-55.1% (active),-27.6% (active)
O=C1CS/C(=N/c2nnc(-c3ccc(O)cc3)s2)N1,108%,92.7%,101%,93.5%,115%,103%,108%,97%,80.5%,93.1%
CC1(c2ccccc2Cl)NC(=O)NC1=O (stereo not given),95.6%,105%,105%,94%,90%,108%,94.9%,101%,94.5%,98.5%
C[C@H](Oc1cc(-c2cnn(C3CCNCC3)c2)cnc1N)c1c(Cl)ccc(F)c1Cl,71.1%,79.6%,54.2%,61.7%,88.7%,75.6%,68%,34.6%,14%,-22.1% (active)
COc1ccccc1C(=O)/C=C/c1cc2cccc(OC)c2[nH]c1=O,20%,7.34% (active),-0.142% (active),-48.6% (active),3.12% (active),4% (active),-15% (active),-4.86% (active),7.38% (active),-1.87% (active)
COc1ccc(Sc2[nH]c(C(C)=O)c3ccccc23)cc1,57.8%,30.9%,87.5%,73.5%,58.9%,80.9%,-0.948% (active),39.6%,48.5%,8.36% (active)
CCOC(=O)/C(=C/c1c(-c2ccccc2)[nH]c2ccccc12)C(=O)c1ccc(Cl)cc1,61.8%,30.6%,56%,57.9%,82.2%,19.3%,73.7%,14.5%,1.71% (active),9.07% (active)
C=C1C(=O)O[C@H]2[C@H]1CC/C(COC(=O)c1cccnc1)=C\CC[C@@]1(C)O[C@@H]21,88.3%,71.8%,51.8%,69.9%,63.1%,45.2%,102%,3.51% (active),71.5%,21%
NS(=O)(=O)c1ccc(N2Cc3cc(Cl)ccc3OC3=C2C(=O)N(CC2CCCCC2)C3=O)cc1,-72.3% (active),-65.1% (active),-65.3% (active),-84% (active),-96.7% (active),-100% (active),-72.2% (active),-38.8% (active),-34.9% (active),-43.4% (active)
CCc1c(C(=O)N[C@@H](C(=O)OCc2ccccc2)C(C)O)[nH]c2ccc(Cl)cc12 (stereo not given in full),106%,73.8%,66.6%,11.7%,33.6%,8.62% (active),67.7%,79.6%,91.5%,35.1%
COc1cc2cc(c1Cl)N(C)C(=O)C[C@H](OC(=O)[C@H](C)N(C)C(=O)CCS)C[C@]1(C)O[C@H]1[C@H](C)[C@@H]1C[C@@](O)(NC(=O)O1)[C@H](OC)/C=C/C=C(\C)C2,20%,38.8%,28.2%,47.4%,62.4%,25.4%,-21.9% (active),16.2%,13.1%,12.2%
Cn1nc(C(F)(F)F)c(-c2cc(C(F)(F)F)cc(C(F)(F)F)c2)c1-c1ccc(OCc2ccc(Cl)cc2)cc1O,-34% (active),7.7% (active),7.93% (active),-1.27% (active),9.29% (active),7.22% (active),-26.9% (active),6.82% (active),-11.7% (active),-4.24% (active)
C=C(C)[C@@H]1CC[C@]2(C(=O)O)CC[C@]3(C)[C@H](CC[C@@H]4[C@@]5(C)C[C@@H](CC#Cc6ccc(Cl)cc6)C(=O)C(C)(C)[C@@H]5CC[C@]43C)[C@@H]12,-18.9% (active),40%,27.8%,60.5%,59.7%,48.2%,-15.1% (active),27.9%,26.7%,49.9%
C#CCOC(=O)[C@]1(C)CCC[C@]2(C)[C@H]3C[C@H]4C(C(C)C)=C[C@]3(CC[C@H]21)[C@@H]1C(=O)CCC(=O)[C@@H]14,88.2%,76.1%,86.8%,74.7%,90.7%,93.5%,66.5%,67.1%,73.5%,64.9%
CSc1nc(-c2ccc(F)cc2)c(C#N)c(N2CCOCC2)n1,101%,88.6%,98.8%,80.3%,104%,90.1%,74.4%,81%,86.5%,85.9%
Cc1cc(NC(=O)CNc2nc(Oc3ccc(F)cc3)nc(-c3ccc(F)cc3)n2)ccc1Cl,103%,98.6%,100%,97%,96.5%,112%,89.3%,95.3%,80.1%,85.2%
COc1ccc(-n2nc(C(=O)NCC(=O)O)nc2-c2ccccc2)cc1,99.8%,108%,105%,87.5%,94.1%,108%,113%,102%,100%,102%
C=C(C)[C@@H]1CCC=C2CC[C@]3(C)[C@H](CC[C@@H]4[C@@]5(C)CCCNC(C)(C)[C@@H]5CC[C@]43C)[C@H]21,77.9%,94.6%,65.2%,75.4%,104%,78.7%,101%,40.1%,0.148% (active),-25.7% (active)
